Rows were chosen to be rich in hits. Some 3.2% of all compounds tested hit in one or more screens of this group.
TcdB inh: blocks C. difficile toxin B glycohydrolase activity. P18177. TcdB glycohydrolase enzymatic assay, plate reader. inhibition, % at 9.99 µM. actives 0.24% (n = 350,000); in the data active = inhibition above about 10%
GDH-TPI counter-1: GDH-TPI coupled enzyme inhibition counter-screen | GDH-TPI coupled enzyme counterscreen, NADH absorbance | inhibition, % at 4.8 µM | actives 1.2% (n = 360,000); in the data active = inhibition above about 30%
PrPC surface inh: inhibitors of human cell surface prion protein PrPC. AID 720596. P04156. TR-FRET read-out. inhibition, % at 13.8 µM. actives 0.43% (n = 370,000); in the data active = inhibition above about 24%
FBA Mtb inh: Mtb fructose-bisphosphate aldolase inhibition; P9WQA3; purified M. tuberculosis FBA, fluorescence read-out; inhibition, % at 1 µM; actives 2.3% (n = 360,000)
Target sequence (P9WQA3 whole entry, looked up): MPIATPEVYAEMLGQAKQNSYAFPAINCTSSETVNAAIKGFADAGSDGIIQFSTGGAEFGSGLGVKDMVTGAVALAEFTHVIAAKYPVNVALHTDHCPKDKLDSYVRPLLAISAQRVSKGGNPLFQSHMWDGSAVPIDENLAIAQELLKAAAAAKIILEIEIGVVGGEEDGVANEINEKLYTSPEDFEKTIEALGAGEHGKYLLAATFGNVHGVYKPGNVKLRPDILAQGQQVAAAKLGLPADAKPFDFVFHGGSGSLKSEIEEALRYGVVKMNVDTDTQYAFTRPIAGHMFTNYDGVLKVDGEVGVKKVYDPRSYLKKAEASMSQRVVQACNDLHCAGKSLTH
Yp Topo-I inh: Y. pestis Topo-I inhibition via cleavage products | actives 0.064% (n = 360,000) | activity, % at 10 µM | Y. pestis Topo-I cleavage product accumulation, plate reader | AID 504884; in the data active = activity above about 50%, passing the limit was not always enough
Mtb FBA confirm: Mtb FBA inhibition, confirmed; shares compounds with FBA Mtb inh; purified M. tuberculosis FBA, fluorescence read-out; inhibition, % at 1 µM; actives 78% (n = 5,600); AID 651616
GDH-TPI counter-2: counter-screen for M. tuberculosis FBA inhibitors: GDH-TPI coupled enzyme inhibition; actives 81% (n = 5,600); inhibition, % at 1 µM; GDH-TPI coupled enzyme counterscreen, fluorescence; shares compounds with FBA Mtb inh; AID 652141; in the data active = inhibition above about 10%
Large screens that a line does not name were inactive (follow-up assays come after a bar, where shown). Cut-off read from the data, not from the text of the source, unless noted: active = inhibition above about 27%; inactive = the rest.

CCN(C(=O)COC(=O)c1oc2ccc(OC)cc2c1C)C1CCS(=O)(=O)C1 (configuration not stated)	FBA Mtb inh 60.4 | Mtb FBA confirm 111.8 | GDH-TPI counter-2 120.6
CC(=O)Nc1ccc2c(c1)CCc1ccccc1-2	none
COc1ccc(C(=O)N/C(=C/c2cccs2)C(=O)NN)cc1OC	none
Cn1c(=O)c2cc(NC(=S)NC3CCCCC3)ccc2n1C/C=C/c1ccccc1	none
O=C(C1CCCCC1)N1C[C@@H]2[C@H](c3ccccc31)[C@@H](CO)N2C(=O)c1ccccc1	none (no result: GDH-TPI counter-1, PrPC surface inh, FBA Mtb inh, Yp Topo-I inh)
C=CCSc1nnc(-c2sc(-c3ccccc3)nc2C)n1C	FBA Mtb inh 64 (no result: TcdB inh) | Mtb FBA confirm inactive | GDH-TPI counter-2 inactive
CCC(CO)Nc1ccn2nc(-c3cccc(Cl)c3)cc2n1 (configuration not stated)	FBA Mtb inh 30.7 | Mtb FBA confirm 28.1 | GDH-TPI counter-2 20.8
C[C@@H]1CN([C@@H](C)CO)C(=O)c2cc(NC(=O)c3ccccc3)ccc2O[C@@H](C)CCCCO[C@H]1CN(C)C(=O)c1ccncc1	none (no result: GDH-TPI counter-1, PrPC surface inh, FBA Mtb inh, Yp Topo-I inh)
CNC(=O)/C(C#N)=C/c1c(N2CCCCCC2)nc2c(C)cccn2c1=O	FBA Mtb inh 28 | Mtb FBA confirm active | GDH-TPI counter-2 184
COc1cccc2c(=O)c(SC(F)(F)C(F)C(F)(F)F)c(C)[nH]c12 (configuration not stated)	FBA Mtb inh 35 (no result: TcdB inh) | Mtb FBA confirm 114 | GDH-TPI counter-2 100
Cc1ccc(Cc2c(-c3ccc(Cl)cc3)nc3ccc(Cl)cn23)cc1	none
COCC(=O)N1C[C@@H](C)[C@H](OC)CN(C)C(=O)c2cc(NC(=O)c3ccccc3)ccc2OC[C@H]1C	none (no result: GDH-TPI counter-1, PrPC surface inh, FBA Mtb inh, Yp Topo-I inh)
COc1cc(OC)cc(-c2c(C#Cc3ccsc3)c3cc(-c4cccc5[nH]ccc45)ccc3n2C)c1	none
CC(=O)NN1C(=O)c2ccccc2NC1c1ccco1 (configuration not stated)	FBA Mtb inh 32.4 | Mtb FBA confirm 39.4 | GDH-TPI counter-2 23.1
COC(=O)c1c(NC(=O)c2ccccc2)sc2c1CC(C)(C)NC2(C)C	none
COc1ccc(-c2cc(=O)[nH]c3ccccc23)cc1	none
CCCc1cc(=O)oc2cc(C)cc(OC(=O)c3ccco3)c12	none
O=C(Nc1ccccc1C(=O)Nc1ccc2c(c1)OCO2)c1ccco1	none (no result: TcdB inh)
Nc1nc2sc3c(c2cc1C(=O)N1CCOCC1)CCCC3	FBA Mtb inh 32 (no result: TcdB inh) | Mtb FBA confirm 56 | GDH-TPI counter-2 54
Cc1nc2ccc(C(=O)O)cc2c2c1CC(C)S2 (configuration not stated)	FBA Mtb inh 61 (no result: TcdB inh) | Mtb FBA confirm 44 | GDH-TPI counter-2 30
CC1(C(=O)N(CC(=O)NC2CCCC2)Cc2ccccc2)CC(=O)N=C2C=CC=CN21 (configuration not stated)	FBA Mtb inh 109 | Mtb FBA confirm 140 | GDH-TPI counter-2 109
COc1ccc(-c2ccc(SCC(=O)NC3CCCC3)nn2)cc1OC	none
CCOC(=O)Nc1nnc(/C=C/c2ccc(OC)cc2)s1	GDH-TPI counter-1 36, FBA Mtb inh 33 (no result: TcdB inh) | Mtb FBA confirm inactive | GDH-TPI counter-2 inactive
CN(C)C(=O)[C@@H]1[C@@H](CO)[C@@H]2Cn3c(cccc3=O)[C@H]1N2CC1CCCC1	none (no result: GDH-TPI counter-1, PrPC surface inh, FBA Mtb inh, Yp Topo-I inh)
O=C(CCCN1C(=O)c2cccc3cccc(c23)C1=O)NC1CCS(=O)(=O)C1 (configuration not stated)	FBA Mtb inh 40 | Mtb FBA confirm 56 | GDH-TPI counter-2 57
COCC(=O)N1[C@@H](C#N)[C@@H](c2ccccc2-c2cccc(OC)c2)[C@@H]1CO	none (no result: GDH-TPI counter-1, PrPC surface inh, FBA Mtb inh, Yp Topo-I inh)
CC(C)OCCCNC(=O)c1cc(-c2cccs2)nc2ccccc12	FBA Mtb inh 93.4 | Mtb FBA confirm 88.4 | GDH-TPI counter-2 82.8
COc1ccccc1-c1c(C#N)c(N)nc2c1CCc1ccccc1-2	FBA Mtb inh 42.0 (no result: TcdB inh) | Mtb FBA confirm active | GDH-TPI counter-2 active
C/C(=N\NC(=O)CSc1nnc(C)s1)c1ccc(O)cc1	none
O=C(Nc1cccc2ccccc12)N1CCN(c2ccc(F)cc2)CC1	FBA Mtb inh 30 (no result: TcdB inh) | Mtb FBA confirm 54 | GDH-TPI counter-2 55
CCN(CC)Cc1c(O)ccc2c(=O)c(Oc3ccccc3OC)coc12	FBA Mtb inh 71.1 (no result: TcdB inh) | Mtb FBA confirm active | GDH-TPI counter-2 active
Nc1ccc2c(c1)nnn2-c1ccccc1	FBA Mtb inh 30.6 | Mtb FBA confirm 190.3 | GDH-TPI counter-2 151.6
COc1ccc(-c2ccc(/C=N/NC(=O)Cc3nnc(N)s3)o2)cc1Cl	GDH-TPI counter-1 37.6, FBA Mtb inh 29.2 | Mtb FBA confirm 54.4 | GDH-TPI counter-2 29.9
COCC(=O)Nc1ccc2c(c1)C(=O)N(C)C[C@@H](OC)[C@@H](C)CN(C(=O)c1ccncc1)[C@@H](C)CO2	none (no result: GDH-TPI counter-1, PrPC surface inh, FBA Mtb inh, Yp Topo-I inh)
CN1C(=O)c2ccc(NC(=O)c3ccc(Cl)cc3Cl)cc2C1=O	FBA Mtb inh 38 | Mtb FBA confirm 95 | GDH-TPI counter-2 70
COc1ccc(-c2oc3ccccc3c2C(=O)OCc2ccccc2OC)cc1	GDH-TPI counter-1 30.9, FBA Mtb inh 72.9 | Mtb FBA confirm inactive | GDH-TPI counter-2 inactive
CC=Cc1ccc2n(c1=O)C[C@@H]1[C@@H](CO)[C@H](C(=O)NCc3ccccc3)[C@H]2N1S(C)(=O)=O (mixture of isomers)	none (no result: GDH-TPI counter-1, PrPC surface inh, FBA Mtb inh, Yp Topo-I inh)
Cc1ccccc1-c1nc(NCC2CC2)nc2ccsc12	none
O=C(Nc1cccc2ccccc12)N1CCOCC1	FBA Mtb inh 45 (no result: TcdB inh) | Mtb FBA confirm 122 | GDH-TPI counter-2 88
N#CC(C#N)=Cc1cccnc1	none
COc1cc(C(=O)NC2CCCCN(Cc3cccc(Cl)c3)C2=O)cc(OC)c1OC (configuration not stated)	none (no result: TcdB inh, GDH-TPI counter-1, FBA Mtb inh, Yp Topo-I inh)
Cc1[nH]n(-c2ccccc2)c(=O)c1C=Nc1ccc2[nH]c(=O)[nH]c2c1	none (no result: TcdB inh)
C[C@@H]1CCCCO[C@@H](CN(C)C(=O)c2ccccc2)[C@H](C)CN([C@@H](C)CO)C(=O)c2cc(NC(=O)c3ccccc3)ccc2O1	none (no result: GDH-TPI counter-1, PrPC surface inh, FBA Mtb inh, Yp Topo-I inh)
COc1cccc(-c2nc(C(=O)NCCCN3CCOCC3)cc3c2[nH]c2ccccc23)c1	FBA Mtb inh 38 | Mtb FBA confirm inactive | GDH-TPI counter-2 inactive
O=C(NCCCN1CCOCC1)c1ccc2c(c1)N(Cc1ccc(F)cc1)CCS2	FBA Mtb inh 94 | Mtb FBA confirm 178 | GDH-TPI counter-2 134
COc1cccc2[nH]c(=O)c(-c3ccccc3)cc12	FBA Mtb inh 71 | Mtb FBA confirm 47 | GDH-TPI counter-2 39
CO[C@@H]1CN(C)C(=O)c2cc(NC(=O)Nc3ccc(C(F)(F)F)cc3)ccc2OC[C@@H](C)NC[C@@H]1C	none (no result: GDH-TPI counter-1, PrPC surface inh, FBA Mtb inh, Yp Topo-I inh)
FC(F)(F)c1cccc(-c2cc3nc(NC4CCCCC4)ccn3n2)c1	none
Cc1noc(C)c1NC(=O)Nc1ccc2c(c1)C(=O)N([C@@H](C)CO)C[C@@H](C)[C@H](CN(C)C(=O)Nc1ccc3c(c1)OCO3)OCCCC[C@H](C)O2	none (no result: GDH-TPI counter-1, PrPC surface inh, FBA Mtb inh, Yp Topo-I inh)
